# Reference: PubChem BioAssay (NCATS)
# A number with no mark means an inactive call. How the calls were made is not given here.
# System: HIV-1 nucleocapsid protein NCp7 (binding to TG oligonucleotide)
# Experiment: HIV Nucleocapsid (AID 346);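 further: potency is for inhibitors that block NC binding and lower polarization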
# Conditions: HIV-1 NC / fluorescein-TGTGTGTG probe, fluorescence polarization
# How it was run: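 10 nM TG4xF probe with 100 nM nucleocapsid protein in high-salt Hepes pH 7.5 (250mM NaCl) containing 1uM ZnCl2 and reducing agents. Compound inhibition of binding was read as fluorescein polarization after 1 hr at room temperature.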
# Potency means the concentration at half of the fitted maximal effect.
row,SMILES,Potency
1,O=C(c1cc(C(F)(F)F)cc(C(F)(F)F)c1)N1CCC2(CC1)CCN(c1ccccc1)CC2,> 20 µM
2,O=c1c(-c2ccc(F)cc2)nc2cnc(Nc3ccccc3)nc2n1C[C@H]1CCCO1,> 20 µM
3,COc1ccc2[nH]cc(CCNc3ncnc4ccc(-c5ccccc5CN(C)C)cc34)c2c1,> 20 µM
4,CN(C)c1nc(-c2cccc(C#N)c2)nc2ccccc12,> 20 µM
5,COc1ccc2[nH]cc(CCNc3ncnc4ccc(-c5ccccc5OC)cc34)c2c1,> 20 µM
6,Cn1c(=O)c(-c2ccc(F)c(F)c2)nc2cncnc21,> 4 µM
7,COc1cccc(Nc2ncc3nc(-c4cccs4)c(=O)n(Cc4cccs4)c3n2)c1,> 20 µM
8,CN1CCN(c2ncc3nc(-c4ccc(Cl)cc4)c(=O)n(Cc4cccs4)c3n2)CC1,> 20 µM
9,Cn1cccc1C(=O)N1CCC2(CCCN(Cc3ccc(C#N)cc3)C2)CC1,> 20 µM
10,CN1CCN(c2ncc3nc(-c4cccs4)c(=O)n(CCC#N)c3n2)CC1,15.3 µM
11,CC(C)CN1CCC2(CC1)CCN(S(=O)(=O)c1ccccc1)CC2,> 20 µM
12,COc1ccc(CNc2ncncc2-c2ccccc2CN(C)C)c(OC)c1,> 20 µM
13,CN(C)Cc1ccccc1-c1cncnc1Nc1ccccc1,> 20 µM
14,CS(=O)(=O)N1CCC2(CC1)CN(C(=O)Nc1ccccc1)C2,> 20 µM
15,COc1ncc2nc(-c3cc(F)cc(F)c3)c(=O)n(CCC#N)c2n1,> 20 µM
16,COc1cccc(Nc2ncc3nc(C)c(=O)n(CCC#N)c3n2)c1,> 20 µM
17,COc1ccccc1CNc1ccnc(-c2cccc(C#N)c2)n1,> 20 µM
18,COCCNc1cc(-c2ccccc2C)ncn1,> 20 µM
19,Cc1cnc(CNc2nc(-c3ccccc3C(F)(F)F)nc3ccccc23)cn1,> 20 µM
20,COc1ccccc1CN1CCCC2(CCN(C(C)=O)CC2)C1,> 20 µM

row,SMILES,Potency
1,CS(=O)(=O)N1CCC2(CCN(C(c3ccccc3)c3ccccc3)CC2)CC1,> 20 µM
2,COCC(=O)N1CCC[C@@]2(CCN(Cc3ccc(C#N)cc3)C2)C1,> 20 µM
3,CN1CCN(c2ncnc3ccc(-c4ccccc4C#N)cc23)CC1,> 20 µM
4,COc1ccc(CNc2ncncc2-c2ccoc2)c(OC)c1,> 20 µM
5,COc1ccc(CNc2ncncc2-c2ccc3c(c2)OCO3)c(OC)c1,> 20 µM
6,COc1ccc(Oc2ncc3nc(-c4ccc(F)cc4)c(=O)n(C)c3n2)cc1,> 20 µM
7,CC(=O)NCCNc1nc(-c2ccccc2Cl)nc2ccccc12,> 20 µM
8,Cc1noc(C)c1-c1nccc(N2CCOCC2)n1,> 20 µM
9,N#Cc1ccc(CN2CC3(CCN(C(=O)c4csnn4)CC3)C2)cc1,> 20 µM
10,COc1ccccc1CN1CC[C@@]2(CCCN(C(=O)c3cccc(F)c3)C2)C1,> 20 µM
11,Cc1noc(C)c1C(=O)N1CCC[C@@]2(CCN(Cc3nccs3)C2)C1,> 20 µM
12,c1nc(NC2CCNCC2)c2cc(-c3ccoc3)ccc2n1,> 20 µM
13,CCNc1ncc2nc(-c3ccc(Cl)cc3)c(=O)n(Cc3cccc(OC)c3)c2n1,14.6 µM
14,O=c1c(CCc2ccccc2)nc2cnc(N3CCOCC3)nc2n1C[C@H]1CCCO1,> 20 µM
15,COc1ccc(-n2c(=O)c(-c3ccc(Cl)cc3)nc3cncnc32)cc1,> 4 µM
16,COc1ccc2[nH]cc(CCNc3ncncc3-c3ccccc3Cl)c2c1,> 20 µM
17,COc1ccccc1CN1CCCC2(CCN(C(=O)c3ccncc3)CC2)C1,> 20 µM
18,O=c1c(-c2cccc(Cl)c2)nc2cncnc2n1Cc1ccc(F)cc1,> 20 µM
19,O=c1c(-c2ccccc2)nc2cnc(N3CCOCC3)nc2n1-c1ccccc1,> 20 µM
20,COc1cccc(-c2ccc3ncnc(N4CCOCC4)c3c2)c1,> 20 µM
